The structures appear in SMILES notation. Out of some 4,100 compounds screened, about 1,600 (39%) were called active. Another 25% or so got no clear call; they are omitted. This is one part of the list. Unmarked numbers belong to inactive results. Calls come from the whole dose curve; as a rule, active = well fitted inhibition curve with a large enough effect; inconclusive = small, poorly fitted or top-dose-only effect; inactive = no such curve, though single readings can be large or run the other way.

We go through 93 molecules from PubChem BioAssay AID1347416 (National Center for Advancing Translational Sciences (NCATS), 2020).
% is set by controls: 0 for no effect and ±100 for the full control effect; potency is the fitted concentration of half-maximal effect.

The assay is described as follows: qHTS Validation assay for Inhibitors of Plasmodium falciparum Dd2 growth in vitro. Note: nearly all actives have a fitted effect of over 70% in size. To be noted: P. falciparum Dd2 in RBCs, SYBR Green growth, 72 h; series mostly up to 28.7 µM; activity change, negative = inhibition: at the top concentration. Summed up: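 P. falciparum Dd2-infected red blood cells (2.5% hematocrit, 0.3% parasitemia) grown 72 h at 37 °C under 5% O2 with compounds in a titration, 29 uM to 0.5 nM final. Growth read as SYBR Green-1 fluorescence after ~16 h lysis; artesunate 300 nM as positive control.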
(Quantitative high-throughput screening tests each substance at several concentrations.)
For the molecule `COc1ccc(N2C(N)=NC(N)=NC23CCCC3)cc1`, the “activity change, negative = inhibition” value is -11.4%. `CCOC(=O)c1c(NC(=O)COc2ccc(F)cc2)sc2c1CCC(C)C2` (stereo not drawn): the “activity change, negative = inhibition” value is 21.2%. For the molecule `CCCc1noc(-c2cn(C3CCN(C(=O)c4ccc(OC)cc4C)CC3)nn2)n1`, the “activity change, negative = inhibition” value is -20.5%. Same read-out and setting: the same measure for `COc1ccc(/C=C/C(=O)NCCc2ccc(OC)c(OC)c2)cc1`: 10.2%; for `Cc1ccc(CN2CCc3nc(C(=O)Nc4cccnc4)oc3CC2)o1`: -11.7% [at 43.1 µM]. On the same count and under the same terms, the same measure for `CCc1ccc(CN(Cc2ccco2)C(=O)c2cc(-c3ccc(Cl)cc3)on2)cc1`: 72.8%.

Turning to `COc1ccc(S(=O)(=O)Nc2ccc(C)n(CC(=O)Nc3ccccc3)c2=O)cc1`, the Potency was 2.66 µM (active). For the molecule `Cc1ccccc1C(=O)N1CCC2(CC1)NC(=O)N(c1ccc(F)cc1)N2`, the “activity change, negative = inhibition” value was -26.7%. The same measure, in the same setting: the same measure for `CCO[C@H]1OC(C(=O)N2CCN(Cc3ccccc3)CC2)=C[C@@H](C2CCCCC2)[C@@H]1CCCO`: -29.6%. In the case of `Cc1ccc(-n2nc3c(c2NC(=O)C(C)C)CS(=O)(=O)C3)c(C)c1`, the “activity change, negative = inhibition” value was 26.2%. On the same count and under the same terms, the same measure for `COc1ccccc1CC(=O)N1CCC(n2cc(-c3nc(C)no3)nn2)CC1`: 1.69%; for `O=C(Nc1ccc2c(c1)C(=O)N1CCC[C@H]1C(=O)N2)c1cc(-c2ccccc2)n[nH]1`: -18.8%. Still for that read-out and setting: the same measure for `CC(=O)Nc1ccc(CN2CCC3(CC2)CNc2ccccc2[S+](=O)([O-])N3)cc1`: 0%.

As to `COc1cc(=O)n2c(c1C(=O)Nc1ccc(N(C)C)cc1)CCCC2`, the Potency was 10.6 µM (active). For the molecule `O=c1c2ccccc2nc(/C=C/c2cc(Br)ccc2O)n1CCCO`, the Potency is 9.44 µM (active). In the case of `N#Cc1cccc(C(=O)N2CCCN(Cc3ccncc3)C(c3ccccc3)CC(=O)NCC2)c1` (stereo not drawn), the Potency is 7.5 µM (active).

For `O=C(CSc1nnc(Cc2cccs2)n1-c1ccc(Cl)cc1)NCc1ccc2c(c1)OCO2`, the “activity change, negative = inhibition” value was 12.4%.

Consider `O=C(Cn1cccc1-c1nc(-c2ccc(F)cc2)no1)NCCc1ccccc1`, for which the “activity change, negative = inhibition” value is 0.293%. The same measure, in the same setting: for `CC(NC(=O)c1ccc(NC(=O)c2ccco2)cc1)c1ccccc1` (stereo not drawn) the value was 117%. `COCCNC(=O)C1COC2(CCN(C(=O)c3ccc(Cl)cc3)CC2)N1C(=O)c1ccccc1C` (stereo not drawn): the “activity change, negative = inhibition” value is -12.4%.

`COc1cccc(C(=O)N2CCCC(Cc3noc(-c4ccncc4)n3)C2)c1` (stereo not drawn): the “activity change, negative = inhibition” value was 8.6%.

Take `CCOC(=O)c1c(CN(C)C)oc2cc(CN(C)C)c(O)c(CSc3ccccc3)c12`: the Potency is 0.596 µM (active). For `Cc1noc(C)c1-c1cc2cc(CN(C)C)oc2c(NCc2cccnc2)n1`, the Potency was 1.22 µM (active). `COc1ccc2c(c1)C1(Nc3ccccc3-c3nc4ccccc4n31)C(=O)N2` (stereo not drawn): the Potency was 0.596 µM (active). Same read-out and setting: the same measure for `CCCCC(=O)NC(c1ccccc1OC)c1ccc2cccnc2c1O` (stereo not drawn): 5.31 µM (active); for `CC(C)CNC(=O)CN1CN(c2ccccc2)C2(CCN(C(=O)NC3CCCCC3)CC2)C1=O`: 15 µM (active). Same read-out and setting: for `CCN(CC)C(=O)c1ccc(-c2nnc3ccc(NC(=O)C4CC4)cn23)cc1` the value was 2.99 µM (active). With `O=S(=O)(c1ccc(Cl)cc1)N1CCN(C(=S)Nc2ccccc2F)CC1`, the Potency was 2.37 µM (active). With `Cc1c(O)c(CN(C)C)cc2c1oc(=O)c1ccccc12`, the Potency is 4.22 µM (active). `CC(=O)N1CCC(C2CCN(Cc3cc(Cl)ccc3F)C2)CC1` (stereo not drawn): the “activity change, negative = inhibition” value is -23.3%. Consider `Nc1cc2ccncc2c2ccccc12`, for which the Potency was 0.266 µM (active).

As for `COCCN1C(=O)c2ccccc2C(C(=O)Nc2nc3ccccc3[nH]2)C12CCCC2` (stereo not drawn), the Potency was 4.22 µM (active). The same measure, in the same setting: for `CCCCCCCNC(=O)C1(CC2CC(c3ccc(Cl)cc3)=NO2)CCN(C(=O)c2cc(OCC)c(OCC)c(OCC)c2)CC1` (stereo not drawn) the value was 3.35 µM (active).

On to `CCN(CC)CCNC(=O)C12CCCC=C1N(Cc1ccccc1)C(=O)CC2` (stereo not drawn), for which the Potency is 8.41 µM (active). For `COc1ccc2[nH]c(C[C@@H]3C[C@@H](C(C)C)[C@H](CNCc4cccnc4)C=C3C)nc2n1`, the Potency was 19.3 µM (active). Same read-out and setting: the same measure for `O=C1NC(=NC2CCCCC2)C2(CCN(Cc3ccc(F)cc3)C2)N1c1cc(F)cc(F)c1` (stereo not drawn): 4.22 µM (active).

In the case of `CCCCOc1ccc(C(=O)N/C(=C\c2cccc([N+](=O)[O-])c2)C(=O)OC(C)C)cc1`, the Potency is 2.11 µM (active). Same read-out and setting: the same measure for `C=C[C@]1(C)C[C@@H](OC(=O)CSC(C)(C)CNC(=O)[C@H](N)C(C)C)[C@]2(C)[C@H](C)CC[C@]3(CCC(=O)[C@H]32)[C@@H](C)[C@@H]1O`: 8.41 µM (active); for `COc1ccc(-c2cc(-c3cccc(OC)c3OC)cn3cncc23)cc1`: 6.85 µM (active); for `Cc1cc(Nc2ccc(Cl)cc2)nc(NCc2ccccc2)n1`: 0.422 µM (active). For the molecule `O=C(c1ccc(F)c(F)c1)N1CCC2(CC1)N(c1ccccc1)C(=O)CS2(=O)=O`, the “activity change, negative = inhibition” value was 8.69%. `CCOCCCn1c(=N)c(C(=O)NCc2cccnc2)cc2c(=O)n3ccccc3nc21`: the “activity change, negative = inhibition” value is 35.7%. Same read-out and setting: for `CC(C)c1noc(-c2cccn3c(CNC(=O)c4nccc5ccccc45)nnc23)n1` the value was 0%. With `CC1(c2ccccc2)N(Cc2cccnc2)C(=O)OC12CCN(Cc1ccccc1)CC2` (stereo not drawn), the Potency is 17.2 µM (active).

For `CCc1noc(-c2nc(-c3ccc(OC)c(OC)c3)no2)n1`, the “activity change, negative = inhibition” value is 28.2%.

Regarding `CC(C)c1cc(C(=O)NC2CCN(c3ncccc3C#N)CC2)n(C)n1`, the “activity change, negative = inhibition” value is 5.19%. Consider `CC(C)(C)CC(=O)N1CCC(N2C(=O)CCC2C(=O)NCc2ccccc2)CC1` (stereo not drawn), for which the “activity change, negative = inhibition” value was 12.3%. With `N#Cc1c(N2CCN(c3ccc(F)cc3)CC2)nc(N)c2c(N)nc3c(c12)CC(=O)N3C1CC1`, the Potency is 0.668 µM (active).

Consider `COc1ccc(S(=O)(=O)N2CCN(C(=O)c3cc(-c4ccccc4OC)n[nH]3)CC2)cc1`, for which the “activity change, negative = inhibition” value was 12.6%. As to `O=C(NCCNc1ccnc2cc(Cl)ccc12)c1ccccc1F`, the Potency was 1.68 µM (active). For `Cc1cn(-c2cc(C(=O)Nc3ccc(C)c(NC(=O)C(=O)c4c[nH]c5ccccc45)c3)cc(C(F)(F)F)c2)cn1`, the Potency is 2.11 µM (active). On to `COc1ccc(-c2nc(C3CC3)nc3c2CCN(Cc2cccnc2)CC3)cc1`, for which the Potency is 13.3 µM (active). With `CCc1cccc2sc(N3CCN(C(=O)c4ccc([N+](=O)[O-])o4)CC3)nc12`, the Potency was 1.06 µM (active). In the case of `CC(C)Oc1ccc(CCc2n[nH]c(=S)n2Cc2ccccc2)cc1`, the Potency is 5.31 µM (active).

With `CN1C2CCC1/C(=C\c1ccccc1)C(=O)/C2=C\c1ccccc1`, the Potency is 2.11 µM (active). Same read-out and setting: the same measure for `CCCCC(=O)Nc1nc(C)c(-c2csc(Nc3cc(OC)ccc3OC)n2)s1`: 9.44 µM (active); for `COc1ccc2[nH]c(C)c(CCN(Cc3cccs3)C(=S)Nc3ccccc3)c2c1`: 2.66 µM (active); for `C=CCOC(=O)Nc1nc2c(s1)C[C@@H]1[C@](C)(CO)[C@H](O)CC[C@@]1(C)[C@@H]2CC(=O)NC1CCCCC1`: 3.76 µM (active). For `Cc1cc(C(=O)Nc2cnn(Cc3ccc(Cl)cc3Cl)c2)no1`, the Potency is 9.44 µM (active). Consider `CCCOc1ccc(CCc2n[nH]c(=S)n2Cc2ccccc2)cc1`, for which the Potency is 5.31 µM (active). For `Oc1c(C(Nc2nccs2)c2ccc(C(F)(F)F)cc2)ccc2cccnc12` (stereo not drawn), the Potency is 5.31 µM (active).

For the molecule `CCc1cc(=O)n(CC(=O)Nc2ccccc2OC)c(-c2ccccc2)n1`, the “activity change, negative = inhibition” value is -27.4%.

For `CN(C)c1cc(N2CCCC(NC(=O)c3ccsc3)C2)ncn1` (stereo not drawn), the “activity change, negative = inhibition” value is 17.4%. On the same count and under the same terms, for `CNS(=O)(=O)c1cn(CC(=O)N2CCN(c3ccc(C(C)=O)cc3)CC2)cc1S(=O)(=O)NC` the value was 41.4%. On to `CCC(=NC(CC)CO)C1=C(O)CC(C)(C)CC1=O` (stereo not drawn), for which the “activity change, negative = inhibition” value is 66.5%. Consider `COc1ccc(C(=O)NCc2nnc3c(-c4nc(C5CC5)no4)cccn23)c(C)c1`, for which the “activity change, negative = inhibition” value was -12.6%. On the same count and under the same terms, for `CC(=O)Nc1cccc(-c2ccnc(-c3nnc(C)n3Cc3ccccc3)c2)c1` the value was -23% [at 43.1 µM]; for `NC1CCCCN(C(=O)CCc2n[nH]c3c2CCCC3)C1` (stereo not drawn), 55.9%. In the case of `Cc1c(Cl)cccc1NC(=O)CCCn1nc(C)c2sc3ccccc3c2c1=O`, the “activity change, negative = inhibition” value was 12%.

Take `COc1ccc(C(=O)Nc2ccc(OCc3cc(=O)n4ccccc4n3)cc2)cc1`: the “activity change, negative = inhibition” value is 13.9%.

Regarding `COc1cc(OC)cc(C(=O)Oc2c(CN3CCOCC3)cc(Cl)c3cccnc23)c1`, the “activity change, negative = inhibition” value is 2.5%. As for `CCCCCCSc1ccc([C@@H]2[C@H]3C(=O)N(CC)C(=O)[C@H]3[C@]3(C(=O)OC)CCCCN23)cc1OC`, the Potency was 15 µM (active). Same read-out and setting: for `O=c1c2ccccc2sc2nc(C3CCCCC3)n(Cc3ccco3)c(=O)c12` the value was 7.5 µM (active); for `COc1cc(O)c(C(CCN2CCN(c3ccccc3)CC2)c2ccc(N(C)C)cc2)c(OC)c1` (stereo not drawn), 0.596 µM (active). In the case of `COc1ccc(-n2ccnc2SCC(=O)NO)cc1`, the “activity change, negative = inhibition” value is 0.591%. `COc1ccc(C(=O)N2CCCC(O)(CN3CCCC3)C2)cc1Cl` (stereo not drawn): the “activity change, negative = inhibition” value is -13.3%. For `O=C1CCC2(CCN1)CCN(C(=O)C1CCCCC1)CC2`, the “activity change, negative = inhibition” value was 5.58%. For `O=C(c1[nH]nc2c1COc1ccccc1-2)N1CCC(Cc2nncn2CC2CC2)CC1`, the “activity change, negative = inhibition” value is -3.31%.

For `COc1cc2c(cc1OC)[C@H](C)N(C(=O)COc1ccccc1)CC2`, the “activity change, negative = inhibition” value was -6.38%.

As to `CCc1nc(NCc2cn[nH]c2-c2ccc(Cl)cc2)c2cnn(C)c2n1`, the “activity change, negative = inhibition” value is 56.2%. Regarding `O=C(Nc1cccc(F)c1)N1CCC(Oc2ncccc2C(=O)N2CCCCC2)C1` (stereo not drawn), the “activity change, negative = inhibition” value is -19.9%.

In the case of `CC(C)Oc1ccc(C(CCNCc2ccc(O)cc2)c2ccccc2)cc1` (stereo not drawn), the Potency was 0.668 µM (active).

With `CCCC(c1nnnn1CCC(C)C)N1CCC(C(N)=O)CC1` (stereo not drawn), the “activity change, negative = inhibition” value was 12.3%. Turning to `COc1ccc(CNCc2cc3c(C(C)(C)C)nn(-c4ccccc4)c3[nH]c2=O)cc1`, the Potency is 0.842 µM (active). Still for that read-out and setting: for `Cc1ccccc1NC(=O)c1cc2c(-c3ccccc3)nn(-c3ccccc3)c2s1` the value was 11.9 µM (active). As to `Oc1cc(Nc2ccccc2)cc2cccnc12`, the Potency was 6.68 µM (active). Turning to `CC(C)c1nc2oc3c(NCC4CCCO4)ncnc3c2c2c1CCC2` (stereo not drawn), the “activity change, negative = inhibition” value is -24.5%. On the same count and under the same terms, the same measure for `CCSc1nnc(SCC(=O)c2c(N)n(C)c(=O)n(C)c2=O)s1`: -13.4%; for `CCOc1cccc(C2Nc3ccccc3-c3cc(C)nn32)c1O` (stereo not drawn): -12%. On to `Cc1cc(Nc2ccc(Br)cc2)n2nc(C)nc2n1`, for which the Potency is 7.5 µM (active).

On to `CC(=O)C1=C(c2ccc(Cl)c(Cl)c2)N(C(C)=O)n2cnnc2S1`, for which the Potency was 3.76 µM (active). Turning to `CCc1cccc(-n2c(=O)c3cccnc3n2CC(=O)Nc2ccc(F)c(C)c2)c1`, the Potency was 2.66 µM (active). Take `CCOc1ccc2nc(C)cc(Nc3ccc4c(c3)OCCO4)c2c1`: the Potency is 6.68 µM (active).
